25 compounds from PubChem BioAssay AID1851 (National Center for Advancing Translational Sciences (NCATS), 2009) can be followed below.

The structures appear in SMILES notation. In all, about 16,000 compounds went through this assay and about 5,800 (36%) were called active. Roughly 23% stayed inconclusive and do not appear here. Calls come from the whole dose curve; as a rule, active = well fitted curve in the direction sought with a large enough effect; inconclusive = small, poorly fitted or top-dose-only effect, or effect the other way; inactive = no such curve, though single readings can be large or run the other way. Some of the results follow.
% is set by controls: 0 for no effect and ±100 for the full control effect.

Cytochrome P450 2C19 (Homo sapiens), sequence (P33261 whole entry, looked up): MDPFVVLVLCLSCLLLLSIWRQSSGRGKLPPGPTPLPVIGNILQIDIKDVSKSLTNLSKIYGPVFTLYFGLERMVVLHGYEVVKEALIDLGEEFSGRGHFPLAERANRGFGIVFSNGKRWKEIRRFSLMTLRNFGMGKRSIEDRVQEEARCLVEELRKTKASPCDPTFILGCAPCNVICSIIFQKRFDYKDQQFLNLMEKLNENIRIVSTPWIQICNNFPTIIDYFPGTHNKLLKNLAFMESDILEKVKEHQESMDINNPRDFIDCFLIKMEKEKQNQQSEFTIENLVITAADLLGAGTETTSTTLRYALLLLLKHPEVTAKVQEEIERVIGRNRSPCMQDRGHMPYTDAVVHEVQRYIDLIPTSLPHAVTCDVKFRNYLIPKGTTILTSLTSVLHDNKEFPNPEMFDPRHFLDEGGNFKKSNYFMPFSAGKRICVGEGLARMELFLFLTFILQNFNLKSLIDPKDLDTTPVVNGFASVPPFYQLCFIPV

The assay has as its target Cytochrome P450 2C19 (Homo sapiens) (UniProt P33261). Nature of the assay: Cytochrome panel assay with activity outcomes. The note with it: recombinant CYP, pro-luciferin dealkylation, luminescence, p450-cyp2c19; series mostly up to 57.1 µM; activity, negative = inhibition: at the top concentration.
For the compound `CO[C@H]1COC(=O)C/C=C\[C@H](C)[C@@H](NS(=O)(=O)c2ccc(C)cc2)COC(=O)CCC[C@@H]1C`, the activity, negative = inhibition is -36% [at 11.4 µM] (inactive).
Take `O=S(=O)(O)CCCc1cccc2ccccc12`: the activity, negative = inhibition is 21.3% [at 11.4 µM] (inactive).
Same read-out and setting: in the case of `CCN1C(=O)[C@H]2[C@@H]3[C@H](O)C=CC(=O)[C@H]3CC[C@H]2C1=O` it was -2.48% [at 11.4 µM] (inactive).
On to `CCNc1ncc2nc(-c3ccc(OC)cc3)c(=O)n(-c3ccc(OC)cc3)c2n1`, for which the “activity, negative = inhibition” value is 9.96% (inactive).
As usually defined, the AC50 is the concentration giving half of the maximal activity seen. On to `O=C(CSc1nc2ccccc2c(=O)n1Cc1ccccc1)NCc1ccco1`, for which the AC50 is 708 nM (active).
Still for that read-out and setting: the same measure for `Cc1ccc(Nc2nc(-c3sc(NC(=O)c4ccc([N+](=O)[O-])cc4)nc3C)cs2)cc1`: 1260 nM (active).
Consider `CN(C)C[C@H]1CCC2=C(C1=O)C(c1ccc(Cl)c(Cl)c1)C1=C(CC[C@H](CN(C)C)C1=O)O2`, for which the activity, negative = inhibition was 13.9% [at 11.4 µM] (inactive).
Same read-out and setting: the same measure for `CO[C@H]1COC(=O)C/C=C\[C@@H](C)COC(=O)[C@@H](C)NC(=O)C/C=C\[C@@H]1C`: 16.7% [at 11.4 µM] (inactive).
Still for that read-out and setting: the same measure for `COCCn1c(=O)c(-c2ccc(F)cc2)nc2cnc(Oc3ccccc3)nc21`: -37.8% (inactive).
On to `COc1ccccc1CCn1c(=O)c(-c2cn(C)c3ccccc23)nc2cncnc21`, for which the AC50 is 316 nM (active).
For `CN(C)C(=O)c1ccc(-c2ccc3ncnc(N4CCNCC4)c3c2)cc1`, the “activity, negative = inhibition” value is -11.3% (inactive).
On the same count and under the same terms, in the case of `CSc1nc2nc3c(c(=O)n2[nH]1)CN(Cc1ccccc1)CC3` it was -6.28% (inactive); in that of `CC(=O)N1CCC(=O)N(C(C)C)c2ccccc21`, -13.2% (inactive); in that of `CCNc1ncc2nc(-c3ccc(OC)cc3)c(=O)n(Cc3ccc(F)cc3)c2n1`, 5.68% (inactive).
Still for that read-out and setting: in the case of `Cc1c(O)c(=O)n(-c2ccccc2)n1C` it was -3.86% [at 25.6 µM] (inactive).
As for `Cc1cccc(CNc2ncnc3ccc(-c4c(C)noc4C)cc23)c1`, the AC50 was 5010 nM (active).
Take `CN(c1ccc(C(=O)NCC2CCCO2)cc1)S(=O)(=O)c1ccccc1` (stereo not given): the “activity, negative = inhibition” value was -9.95% (inactive).
Still for that read-out and setting: the same measure for `O=c1c(-c2cc(F)cc(F)c2)nc2cncnc2n1C1CC1`: -28.2% (inactive).
On the same count and under the same terms, the same measure for `O=C(Oc1ccccc1)N1CCC2(CC1)CCN(c1ncccn1)CC2`: -25.4% (inactive).
On the same count and under the same terms, in the case of `CCC(CC)C(=O)Nc1cccc(/C(C)=N\NC(=O)c2ccc(C)s2)c1` it was 1.98% (inactive).
With `CC(C)(C)n1ncc2c(=O)n(CC(=O)NCc3ccccc3Cl)cnc21`, the AC50 was 14100 nM (active).
Turning to `COc1ccccc1CCn1c(=O)c(-c2ccc(F)cc2)nc2cncnc21`, the AC50 was 316 nM (active).
On the same count and under the same terms, in the case of `CCOC(=O)CCCc1c[nH]c2ccccc12` it was 5010 nM (active); in that of `C=CCCC(=O)Nc1nc(C)c(-c2csc(Nc3ccc(Cl)cc3)n2)s1`, 1260 nM (active).
On to `COCc1nc2c([nH]1)c(=O)n(C)c(=O)n2CC(C)C`, for which the “activity, negative = inhibition” value is -17% (inactive).
